# Reference: PubChem BioAssay
# The source made the active and inactive calls.
# Assays:
# [1] = binders of probe aFSTL3 on microarray, primary screen, stem cell growth factor project, biochemical, small-molecule microarray, fluorescence 635/667 (AID 1064); settings: higher = more signal;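 further: measures binding of the biotinylated anti-FSTL3 antibody to printed compounds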
# [2] = binders from COS7 lysate, DM2A8 probe, primary screen, torsin A project, cell lysate, small-molecule microarray, fluorescence 635/667 (AID 1065); settings: higher = more signal, COS7 lysate expressing mutant human TOR1A
# [3] = binders of probe aFGF2 on microarray, primary screen, stem cell growth factor project, biochemical, small-molecule microarray, fluorescence 635/667 (AID 1067); settings: higher = more signal;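 further: measures binding of biotinylated aFGF2 protein to printed compounds on slides; z-score merges feature fluorescence and signal-to-noise across triplicate slides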
# [4] = binders of probe aFGF10 on microarray, primary screen, stem cell growth factor project, biochemical, small-molecule microarray, fluorescence 635/667 (AID 1071); settings: higher = more signal;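 further: score merges 667 nm spot intensity and signal to noise from triplicate slides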
# [5] = molecular target: Neurogenic locus notch homolog protein 2 (Homo sapiens) (UniProt Q04721); experiment: Notch2 binders on small-molecule microarrays, primary screen, biochemical, small-molecule microarray, 635 nm fluorescence, stem cell growth factors (AID 1073); settings: Notch2 binding, higher = more signal
# Chain of Neurogenic locus notch homolog protein 2 (Homo sapiens) (Q04721 whole entry, looked up, canonical isoform): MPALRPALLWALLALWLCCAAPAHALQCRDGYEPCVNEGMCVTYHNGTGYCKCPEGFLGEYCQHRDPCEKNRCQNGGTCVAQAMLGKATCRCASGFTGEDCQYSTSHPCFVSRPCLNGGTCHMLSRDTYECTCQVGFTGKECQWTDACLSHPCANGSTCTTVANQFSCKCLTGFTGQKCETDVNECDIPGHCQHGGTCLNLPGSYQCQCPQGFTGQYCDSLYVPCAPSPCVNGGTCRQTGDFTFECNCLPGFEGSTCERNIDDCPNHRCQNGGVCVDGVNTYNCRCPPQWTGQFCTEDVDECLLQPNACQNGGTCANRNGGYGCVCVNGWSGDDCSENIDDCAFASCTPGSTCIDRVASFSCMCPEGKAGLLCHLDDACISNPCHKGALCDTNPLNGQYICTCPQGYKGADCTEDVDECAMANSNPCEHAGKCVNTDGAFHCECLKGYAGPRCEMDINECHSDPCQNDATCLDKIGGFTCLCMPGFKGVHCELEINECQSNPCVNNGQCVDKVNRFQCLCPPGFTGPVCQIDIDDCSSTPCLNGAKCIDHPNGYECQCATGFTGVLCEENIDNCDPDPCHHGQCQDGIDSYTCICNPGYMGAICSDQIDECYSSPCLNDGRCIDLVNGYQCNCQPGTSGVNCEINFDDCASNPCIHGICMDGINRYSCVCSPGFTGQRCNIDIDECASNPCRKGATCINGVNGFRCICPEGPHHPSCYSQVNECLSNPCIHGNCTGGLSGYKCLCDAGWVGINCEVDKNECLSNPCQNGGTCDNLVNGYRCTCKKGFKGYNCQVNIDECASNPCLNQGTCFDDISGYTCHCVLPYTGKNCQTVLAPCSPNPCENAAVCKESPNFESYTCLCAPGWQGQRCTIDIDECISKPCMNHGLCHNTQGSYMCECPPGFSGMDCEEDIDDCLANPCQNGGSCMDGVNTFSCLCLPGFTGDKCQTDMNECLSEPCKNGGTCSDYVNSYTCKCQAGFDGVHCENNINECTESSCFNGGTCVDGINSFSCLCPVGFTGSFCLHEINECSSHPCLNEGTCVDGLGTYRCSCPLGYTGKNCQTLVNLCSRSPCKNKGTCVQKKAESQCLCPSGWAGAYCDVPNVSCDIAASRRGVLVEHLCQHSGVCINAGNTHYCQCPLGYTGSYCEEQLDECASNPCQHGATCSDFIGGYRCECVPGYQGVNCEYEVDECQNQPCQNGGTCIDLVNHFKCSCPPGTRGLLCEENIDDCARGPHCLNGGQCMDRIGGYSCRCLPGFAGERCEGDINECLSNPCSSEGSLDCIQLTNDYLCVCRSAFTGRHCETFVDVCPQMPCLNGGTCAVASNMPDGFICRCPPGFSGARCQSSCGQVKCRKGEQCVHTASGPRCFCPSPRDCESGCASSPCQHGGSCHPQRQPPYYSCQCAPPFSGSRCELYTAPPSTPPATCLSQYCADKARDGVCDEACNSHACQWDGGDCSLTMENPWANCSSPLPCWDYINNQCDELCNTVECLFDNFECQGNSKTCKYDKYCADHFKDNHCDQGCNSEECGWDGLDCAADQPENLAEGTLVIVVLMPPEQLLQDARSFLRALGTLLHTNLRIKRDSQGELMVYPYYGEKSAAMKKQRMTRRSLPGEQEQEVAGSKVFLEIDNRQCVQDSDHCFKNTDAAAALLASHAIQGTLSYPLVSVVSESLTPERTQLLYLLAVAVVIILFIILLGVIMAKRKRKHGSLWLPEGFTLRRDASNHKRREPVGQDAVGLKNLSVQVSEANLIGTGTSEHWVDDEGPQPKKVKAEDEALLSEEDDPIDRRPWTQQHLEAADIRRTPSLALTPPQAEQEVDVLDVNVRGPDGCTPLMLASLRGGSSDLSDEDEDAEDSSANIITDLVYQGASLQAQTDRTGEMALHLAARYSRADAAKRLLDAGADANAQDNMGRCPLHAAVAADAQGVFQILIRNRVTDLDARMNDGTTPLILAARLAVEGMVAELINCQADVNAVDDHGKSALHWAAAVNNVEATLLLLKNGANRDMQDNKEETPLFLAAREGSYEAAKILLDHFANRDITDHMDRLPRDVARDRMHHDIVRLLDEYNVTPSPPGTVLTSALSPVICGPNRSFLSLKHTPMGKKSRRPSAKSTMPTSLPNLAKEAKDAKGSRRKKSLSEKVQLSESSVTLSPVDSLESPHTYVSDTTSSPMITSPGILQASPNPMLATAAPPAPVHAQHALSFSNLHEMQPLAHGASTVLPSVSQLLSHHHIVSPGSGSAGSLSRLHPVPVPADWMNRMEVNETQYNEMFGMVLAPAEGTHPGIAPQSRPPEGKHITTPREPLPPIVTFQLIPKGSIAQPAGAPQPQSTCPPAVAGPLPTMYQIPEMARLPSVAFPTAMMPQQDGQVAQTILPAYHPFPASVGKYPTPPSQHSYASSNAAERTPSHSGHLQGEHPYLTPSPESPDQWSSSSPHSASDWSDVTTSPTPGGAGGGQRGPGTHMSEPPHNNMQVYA
# [6] = molecular target: Pro-neuregulin-1, membrane-bound isoform (Homo sapiens) (UniProt Q02297); experiment: NRG1 binders on small-molecule microarrays, primary screen, psychiatric disease protein project, biochemical, small-molecule microarray, fluorescence 635/667 (AID 1075); settings: NRG1 binding, 635 nm fluorescence, higher = more signal;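 further: score combines 667 nm spot fluorescence with signal to noise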
# Chain of Pro-neuregulin-1, membrane-bound isoform (Homo sapiens) (Q02297 whole entry, looked up, the tested form may be a part, canonical isoform): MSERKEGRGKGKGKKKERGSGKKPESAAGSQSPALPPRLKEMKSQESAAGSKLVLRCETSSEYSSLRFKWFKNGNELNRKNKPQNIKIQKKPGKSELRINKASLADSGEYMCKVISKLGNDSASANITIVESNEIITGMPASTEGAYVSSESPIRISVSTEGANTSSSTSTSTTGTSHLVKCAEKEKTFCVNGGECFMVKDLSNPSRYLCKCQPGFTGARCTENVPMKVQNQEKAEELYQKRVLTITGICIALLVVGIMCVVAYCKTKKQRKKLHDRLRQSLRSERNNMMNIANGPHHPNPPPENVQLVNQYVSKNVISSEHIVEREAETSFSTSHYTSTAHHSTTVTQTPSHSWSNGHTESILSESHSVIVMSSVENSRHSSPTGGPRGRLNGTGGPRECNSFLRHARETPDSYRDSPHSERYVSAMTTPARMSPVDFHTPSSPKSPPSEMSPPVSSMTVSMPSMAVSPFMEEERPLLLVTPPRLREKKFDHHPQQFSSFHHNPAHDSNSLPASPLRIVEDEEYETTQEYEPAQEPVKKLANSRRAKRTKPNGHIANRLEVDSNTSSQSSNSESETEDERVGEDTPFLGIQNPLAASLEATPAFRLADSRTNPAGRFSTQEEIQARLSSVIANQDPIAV
# [7] = system: Neuregulin-1 EGF-like domain; experiment: binders of neuregulin-1 EGF-like domain, primary screen, biochemical, small-molecule microarray, 635 nm fluorescence (AID 1081); settings: small-molecule microarray binding, higher = more signal;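 further: binding of the protein to compounds printed on small-molecule microarray slides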
# [8] = FRG1 promoter luciferase signal modulators, primary screen, FRG1 inhibition for FSHD, cell-based, C2C12 myotubes, firefly/Renilla luciferase, luminescence (AID 1084); settings: higher = more signal, called active from +8 up or from −8 down
# [9] = binders of probe aFST on microarray, primary screen, stem cell growth factor project, biochemical, small-molecule microarray, fluorescence 635/667 (AID 1086); settings: higher = more signal;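 further: score merges 667 nm fluorescence with signal-to-noise of each printed compound spot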
# [10] = binders of probe aHhip on microarray, primary screen, stem cell growth factor project, biochemical, small-molecule microarray, fluorescence 635/667 (AID 1087); settings: higher = more signal;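 further: score merges spot fluorescence at 667nm with spot signal to noise ratio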
# [11] = system: PRMT1 (protein arginine N-methyltransferase 1); experiment: PRMT1 binders on small-molecule microarrays, primary screen, biochemical, small-molecule microarray, 635 nm fluorescence (AID 1088); settings: small-molecule microarray binding, higher = more signal;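 further: binding of Prmt1 protein to compounds spotted on small-molecule microarray slides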
# [12] = yeast growth modulation, basal conditions, primary screen, YJM789 clinical isolate, OD600, 24 h (AID 1089);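 further: growth of clinical yeast isolate S. cerevisiae YJM 789 seeded 1000 cells per well; test concentration not given here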; settings: S. cerevisiae YJM789 growth, higher = more signal, called active from +8 up or from −8 down
# [13] = fission yeast growth modulation, primary screen, strain 972, OD600, 24 h, no modulator (AID 1090);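 further: basal condition with compound alone and no growth modifier present; test concentration not given here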; settings: S. pombe 972 growth, higher = more signal, called active from +8 up or from −8 down
# [14] = S. cerevisiae growth modulation with rapamycin, primary screen, strain BY4716, OD600, 96 h (AID 1091); settings: higher = more signal, called active from +8 up or from −8 down; further: test concentration not given here
# [15] = molecular target: Torsin-1A-interacting protein 2 (Homo sapiens) (UniProt Q8NFQ8); experiment: LULL1 binders on small-molecule microarray, primary screen, cell lysate, human LULL1 lysate, 635/667 nm fluorescence (AID 1092); settings: hLULL1 lysate binding, 635 nm fluorescence, higher = more signal;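 further: probe is lysate of COS7 cells overexpressing human LULL1; score merges per-feature 667 nm fluorescence with signal-to-noise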
# Chain of Torsin-1A-interacting protein 2 (Homo sapiens) (Q8NFQ8 whole entry, looked up): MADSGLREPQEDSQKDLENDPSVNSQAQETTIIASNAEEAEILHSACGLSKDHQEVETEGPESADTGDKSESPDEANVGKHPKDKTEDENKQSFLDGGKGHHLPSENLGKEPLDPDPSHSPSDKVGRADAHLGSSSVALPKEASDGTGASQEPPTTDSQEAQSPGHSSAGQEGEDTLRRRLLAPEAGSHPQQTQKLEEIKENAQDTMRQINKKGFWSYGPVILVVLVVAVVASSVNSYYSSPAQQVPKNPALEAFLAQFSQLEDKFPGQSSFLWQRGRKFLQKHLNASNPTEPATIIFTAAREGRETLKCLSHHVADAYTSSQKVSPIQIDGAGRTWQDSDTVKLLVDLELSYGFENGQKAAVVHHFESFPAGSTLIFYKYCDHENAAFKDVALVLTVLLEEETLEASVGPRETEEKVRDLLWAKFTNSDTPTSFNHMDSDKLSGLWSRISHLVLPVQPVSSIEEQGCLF
# [16] = E. coli growth modulation, two-sided OD650, primary screen, E. coli filamentation project, strain DRC41, 24 h (AID 1093); settings: OD650, 24 h, higher = more signal, called active from +8 up or from −8 down;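 further: MC1000 strain lacking acrAB efflux and sulA so SOS filamentation is blocked; test concentration not given here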
# [17] = small-molecule microarray binders of probe aLefty2, primary screen, biochemical, biotinylated probe, 635/667 nm fluorescence (AID 1094); settings: higher = more signal;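 further: score merges spot fluorescence near 667 nm with spot signal-to-noise ratio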
# [18] = system: Noggin (protein binding on small-molecule microarray); experiment: Noggin binders on small-molecule microarray, primary screen, biochemical, 635/667 nm fluorescence (AID 1095); settings: 635 nm fluorescence, higher = more signal;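 further: score merges 667 nm feature fluorescence with signal to noise over triplicate slides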
# [19] = molecular target: Neurogenic locus notch homolog protein 3 (Homo sapiens) (UniProt Q9UM47); experiment: NOTCH3 binders on small-molecule microarray, primary screen, biochemical, 635/667 nm fluorescence (AID 1096); settings: NOTCH3 binding, 635 nm fluorescence, higher = more signal
# [20] = small-molecule microarray binders of probe aEGFR, primary screen, biochemical, biotinylated probe, 635/667 nm fluorescence (AID 1097); settings: higher = more signal;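 further: probe is a biotinylated anti-EGFR antibody binding compounds printed on slides; score combines fluorescence near 667 nm and signal to noise of each spot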
Structure (SMILES),composite z-score [1],composite z-score [2],composite z-score [3],composite z-score [4],composite z-score [5],composite z-score [6],composite z-score [7],z-score [8],composite z-score [9],composite z-score [10],composite z-score [11],z-score [12],z-score [13],z-score [14],composite z-score [15],z-score [16],composite z-score [17],composite z-score [18],composite z-score [19],composite z-score [20]
COC(=O)[C@@]1(Cc2ccc(OC)cc2)[C@H]2c3cc(C(=O)N4CCCC4)n(CCF)c3C[C@H]2CN1C(=O)c1ccccc1,3.09,-0.334,0.972,1.44,1.66,2.27,1.43,1.37 (inactive),3.23,3,0.669,0.366 (inactive),1.13 (inactive),0.4 (inactive),3.56,-1.09 (inactive),1.64,-0.183,1.12,1.37
[N-]=[N+]=NCc1ccccc1C[C@]1(C(=O)NCCN2CCOCC2)COC(c2ccc(OCCCO)cc2)=N1,0.186,1.25,-0.0647,0.121,0.973,1.02,1.2,-2.23 (inactive),0.817,-0.0645,1.55,-1.52 (inactive),-2.24 (inactive),-1.66 (inactive),3.08,1.46 (inactive),0.0004,0.516,0.486,-0.0351
COc1ccc([Si](C)(C)[C@H]2[C@H](CCn3cc(CCO)nn3)O[C@@]3(C(=O)N(Cc4cccc(N5C(=O)c6cccc7cccc5c67)c4)c4ccccc43)[C@@H]2C)cc1,-0.201,0.603,-0.105,0.906,0.45,0.772,0.862,-3.54 (inactive),0.395,1.55,1.46,0.502 (inactive),0.903 (inactive),27.7 (active),2.2,0.921 (inactive),-0.288,1.03,0.79,-0.142
COc1cc(C(O)C2C=CC3C(=O)NC(=O)C3N2Nc2ccc(Cl)cc2Cl)cc(OC)c1OC (stereo not given),0.223,-1.1,0.0461,0.476,1.63,1.72,1.21,1.15 (inactive),1.7,0.203,1.18,-12.3 (active),-1.57 (inactive),0.27 (inactive),3.27,-0.66 (inactive),0.162,0.049,1.09,0.114
CC1CC/C=C\[C@H]2OC34C=CCN(c5ccc(Cl)cc5)C(=O)[C@H]3N(C(CO)C(C)C)C(=O)[C@]4(C)C2C(=O)O1 (stereo not given in full),-0.128,1.9,-0.146,-0.38,-0.594,1,1.47,0.51 (inactive),-0.637,0.0373,-0.538,1.04 (inactive),-0.775 (inactive),-0.439 (inactive),2.25,-0.304 (inactive),-0.166,-0.643,0.161,-0.233
COCCCNC(=O)[C@@H]1c2ccccc2C(=O)N(c2ccc(C)cn2)[C@H]1c1ccc(CO)cc1,1.02,-1.72,-0.294,-0.286,-1.58,0.825,-0.54,0.183 (inactive),-0.939,-0.233,-0.0842,0.331 (inactive),-1.18 (inactive),-0.19 (inactive),0.674,-2.29 (inactive),0.0748,-1.73,-0.502,-0.379
COC(=O)[C@@]1(Cc2ccccc2N=[N+]=[N-])N=C(c2ccc(OCCCO)cc2)O[C@H]1c1ccccc1,0.135,0.748,0.0904,0.264,0.287,1.5,1.16,-2.33 (inactive),0.0635,-0.0994,1.14,-0.0982 (inactive),-3 (inactive),23 (active),1.21,0.0111 (inactive),-0.0654,0.314,0.94,-0.115
COC(=O)[C@@]1(Cc2ccccc2)[C@H]2c3cc(C(=O)N4CCCC4)n(Cc4ccccc4)c3C[C@H]2CN1C(=O)c1ccccc1,0.425,-0.463,0.113,0.742,1.69,1.6,1.01,-1.15 (inactive),1.54,-0.135,-0.089,-0.0324 (inactive),0.58 (inactive),1.55 (inactive),3.41,-0.745 (inactive),0.432,0.0362,1.05,0.416
O=C(C=C(CC(O)c1cccc(Cl)c1)OCCF)OCCF (stereo not given),0.876,-0.824,-0.154,-0.694,-1.02,-0.0066,-0.19,-4.54 (inactive),0.0462,0.0596,-1.87,-2.44 (inactive),0.291 (inactive),-0.582 (inactive),0.0714,-0.106 (inactive),-0.166,-1.22,-1.11,-0.128
CC(C)CNC(=O)[C@@]1(C)c2ccccc2C(=O)N(Cc2ccccc2)[C@H]1c1ccc(CO)cc1,1.69,-1.04,-0.206,-1.42,-0.762,0.839,0.614,-1.26 (inactive),0.267,-0.164,-0.579,-1.79 (inactive),-0.849 (inactive),-0.879 (inactive),3.04,-0.483 (inactive),0.0397,-1.79,-0.643,-0.285
C=C(CCCC)/C(=C/C[C@@H](OC(=O)c1ccncc1)c1ccccc1OCCO)c1cc(C(=O)OC)ccc1OC,-0.256,0.815,-0.0628,0.173,0.791,1.17,1.2,0.488 (inactive),-0.242,-0.0296,1.49,0.176 (inactive),-0.587 (inactive),0.259 (inactive),2.75,0.478 (inactive),-0.0154,0.987,0.754,0.0895
O=C1O[C@@H](c2ccccc2)[C@@H](c2ccccc2)N2[C@@H](c3ccc(O)cc3)[C@]3(C(=O)Nc4ccc(C#CC5=CCCCC5)cc43)[C@@H](C(=O)Nc3nc4ccccc4s3)[C@H]12,-0.371,0.449,-0.0455,1.27,1.5,1.34,1.18,-0.453 (inactive),0.647,-0.171,1.54,0.424 (inactive),0.015 (inactive),0.606 (inactive),2.86,0.481 (inactive),0.455,1.04,1.04,0.127
C=CCC(OC(C)=O)[C@@H]1[C@@H](N(Cc2cc3ccccc3o2)C(=O)Cc2ccc(OC)cc2)c2cc(OCCCO)ccc2N1C(=O)c1ccc(-c2ccccc2)cc1 (stereo not given in full),0.378,0.459,-0.0601,-0.204,-0.4,-0.294,-0.529,-0.199 (inactive),0.182,0.251,-0.427,0.0801 (inactive),-0.709 (inactive),0.714 (inactive),0.238,1.53 (inactive),0.0689,-0.624,-1.09,-0.127
O=C(Nc1cc(Br)ccc1C(=O)NCc1cccc(O)c1)c1ccccc1,-0.0036,0.296,-0.0144,0.478,0.708,1.95,1.15,-1.07 (inactive),0.395,-0.318,1.45,1.06 (inactive),-2.4 (inactive),0.537 (inactive),2.5,2.81 (inactive),-0.0291,-0.0072,0.275,-0.0947
[N-]=[N+]=NCc1ccccc1[C@H]1OC(c2ccc(OCCCO)cc2)=N[C@@]1(Cc1ccccc1)C(N)=O,0.712,0.163,0.0138,0.68,1.05,1.36,1.1,2.79 (inactive),1.24,0.0623,1.56,-0.116 (inactive),-1.07 (inactive),-0.443 (inactive),3.37,0.369 (inactive),0.408,0.429,1.13,0.29
Cc1ccc(S[C@]2(C(=O)O)CC(=O)N(C3CCCCC3)[C@@H]2c2ccc(CO)cc2)cc1,-0.27,0.333,-0.0943,-0.315,0.555,1.36,0.962,-1.02 (inactive),0.157,0.0496,1.42,0.316 (inactive),0.222 (inactive),9.82 (active),2.82,0.999 (inactive),-0.132,0.243,0.233,0.0346
COCCOC(=O)N1C(=O)[C@@]2(c3cc(C#CC4(O)CCCCCC4)ccc31)[C@H](C(=O)N1CCN(c3ncccn3)CC1)[C@H]1C(=O)O[C@H](c3ccccc3)[C@H](c3ccccc3)N1[C@@H]2c1ccc(O)cc1,-0.238,0.413,0.0228,0.806,0.372,0.438,1.22,-0.617 (inactive),-0.123,-0.0618,1.47,1.79 (inactive),-0.885 (inactive),2.83 (inactive),2.54,1.31 (inactive),-0.172,0.287,0.546,-0.158
COc1ccc(CCNC(=O)[C@@H]2c3ccccc3C(=O)N(Cc3ccccc3C(F)(F)F)[C@H]2c2ccc(CO)cc2)cc1,0.114,1.02,0.0292,0.0105,-0.354,1.2,0.472,-0.646 (inactive),-0.211,-0.134,0.77,-0.0666 (inactive),0.057 (inactive),-0.0429 (inactive),2.92,0.415 (inactive),0.0258,-0.185,-0.0818,-0.216
C[C@]12C(=O)N(CCCO)[C@@H]3C(=O)N(c4ccc(Cl)cc4)CC=CC31O[C@@H]1/C=C\CCCOC(=O)C12 (stereo not given in full),-0.157,-0.549,-0.0895,-0.512,-1.37,-0.0724,1.13,1.43 (inactive),-0.67,-0.363,0.868,-1.65 (inactive),-1.51 (inactive),-0.488 (inactive),3.16,-0.298 (inactive),-0.262,-0.441,-0.123,-0.261
NC(=O)NCC#Cc1ccc2c(c1)[C@]1(C(=O)N2)[C@H](c2ccc(OCCO)cc2)N2[C@H](c3ccccc3)[C@H](c3ccccc3)OC(=O)[C@H]2[C@@H]1C(=O)N1CCCCCCC1,3.57,0.48,0.943,1.2,1.53,1.74,0.955,-0.154 (inactive),3.04,3.79,1.09,1.57 (inactive),1.43 (inactive),3.66 (inactive),3.3,-0.53 (inactive),1.73,1.88,1.04,1.06
